From PubChem BioAssay
Activity calls are given as the source filed them. How the calls were made is not given here.

Assay: P. aeruginosa biofilm formation inhibitors, primary screen, strain PAO1, LB-PBS medium, absorbance 600 nm (AID 1176); further: test concentration not given here
Settings: P. aeruginosa PAO1 growth/biofilm, A600, 12 h; higher = more signal

z-score, inactive:
COC(=O)[C@]1(Cc2ccccc2CN=[N+]=[N-])N=C(c2ccc(OCCCO)cc2)O[C@@H]1c1ccccc1N=[N+]=[N-] 1.06
O=C1O[C@H](c2ccccc2)[C@H](c2ccccc2)N2[C@H]1[C@@H](C(=O)O)[C@]1(C(=O)Nc3ccc(C#CC4(O)CCCCCC4)cc31)[C@H]2c1ccccc1OCCO -0.645
COCCOC(=O)N1C(=O)[C@@]2(c3ccccc31)[C@H](C(=O)Nc1nc3ccccc3s1)[C@H]1C(=O)O[C@H](c3ccccc3)[C@H](c3ccccc3)N1[C@@H]2c1ccccc1OCCO 2.9
[N-]=[N+]=Nc1ccccc1C[C@]1(C(N)=O)COC(c2ccc(OCCCO)cc2)=N1 0.398
CCOC(=O)C1=CCC(c2cccn2C(=O)OC(C)(C)C)N(S(=O)(=O)c2ccc(C)cc2)C1 (stereo unspecified) -0.144
O=C1C2C=CC(C(O)C(c3ccccc3)c3ccccc3)N(Nc3ccccc3F)C2C(=O)N1c1ccccc1 (stereo unspecified) 0.34
COc1cc(Cc2cc3c(c(-c4ccccc4)n2)[Si](C(C)C)(C(C)C)OC3)cc(OC)c1OC -0.133
CC1(C)OB(/C=C\CC(OC(=O)c2ccncc2)c2ccccc2)OC1(C)C (stereo unspecified) -0.159
COC(=O)[C@@]1(Cc2ccc(F)cc2)[C@H]2c3cc(C(=O)N(C)C)n(Cc4ccc(C(F)(F)F)nc4)c3C[C@H]2CN1C(=O)c1ccccc1 -0.359
Cc1ccc(S[C@]2(C(=O)NC(C)C)CC(=O)N(Cc3ccccc3)[C@@H]2c2ccc(CO)cc2)cc1 0.637
CN1C(=O)C2C=CC(C(O)c3ccc([N+](=O)[O-])cc3)N(Nc3ccccc3)C2C1=O (stereo unspecified) 1.1
C=CCNC(=O)[C@@H]1[C@H]2C(=O)O[C@H](c3ccccc3)[C@H](c3ccccc3)N2[C@H](c2ccc(OCCO)cc2)[C@@]12C(=O)Nc1ccc(C#CC3=CCCCC3)cc12 2.29
O=C/C=C/c1ccc(-c2ccccc2)cc1 -0.944
CCCCCCc1nc(Cc2cc(OC)c(OC)c(OC)c2)c(C)c2c1[Si](C(C)C)(C(C)C)OC2 0.055
[N-]=[N+]=Nc1ccccc1C[C@]1(C(=O)N2CCCCC2)N=C(c2ccc(OCCCO)cc2)O[C@H]1c1ccccc1 0.522
COc1ccc(C(O)C2C=CC3C(=O)N(C)C(=O)C3N2Nc2ccccc2)cc1 (stereo unspecified) 1.33
COc1ccc(C(=O)Nc2ccc(CN3C(=O)[C@]4(O[C@H](CC(=O)N(CCO)Cc5ccccc5)[C@@H]([Si](C)(C)c5ccc(OC)cc5)[C@@H]4C)c4ccccc43)cc2)cc1 0.671
C=C(COC)C(=O)CC[C@@H](OC(=O)c1ccccc1-c1ccccc1C(=O)O)c1ccccc1OCCO 2.1
C=C1C(=O)C=C2CN(C(=O)c3ccccc3)[C@@](Cc3ccc(F)cc3)(C(=O)OC)[C@@H]12 0.439
C=CCOC(=O)[C@@H]1[C@H]2C(=O)O[C@H](c3ccccc3)[C@H](c3ccccc3)N2[C@H](c2ccc(OCCOC(=O)[C@H]3C[C@H]4C(=O)N[C@@H](CCCCN(C)C)C(=O)N4[C@H]3c3cccc(OCCO)c3)cc2)[C@@]12C(=O)Nc1ccccc12 -0.475
COCCCNC(=O)[C@@]1(Cc2ccccc2I)c2ccccc2C(=O)N(Cc2ccccc2OC)[C@H]1c1ccc(CO)cc1 0.18
COCCCNC(=O)[C@@]1(Cc2ccccc2I)c2ccccc2C(=O)N(C2CCCCC2)[C@H]1c1ccc(CO)cc1 1.13
O=C1C2C=CC(C(O)C3CCCCC3)N(Nc3ccccc3F)C2C(=O)N1c1ccccc1 (stereo unspecified) 0.931
COC(=O)C1(CC(C)C)C=C2C(=C(C)C(=O)C2C)CN1 (stereo unspecified) 0.715
CCOC(=O)C=C1C[C@@H](c2cccc([N+](=O)[O-])c2)O[C@@H](c2cccc([N+](=O)[O-])c2)O1 0.285
CC(C)Cc1ccc(CN2CC[C@@H](NC(=O)c3ccccc3)C2)cc1 -0.0248
COc1ccc(CCNC(=O)[C@@]2(c3ccc([N+](=O)[O-])cc3)CC(=O)N(C3CCCCC3)[C@@H]2c2ccc(CO)cc2I)cc1 0.14
COC(=O)[C@]1(Cc2ccccc2N=[N+]=[N-])N=C(c2ccc(OCCCO)cc2)O[C@@H]1c1ccccc1CN=[N+]=[N-] 1.16
C=C(C(=O)CC[C@@H](OC(=O)c1ccccc1-c1ccccc1C(=O)O)c1ccc(OCCO)cc1)C(C)C 0.85
CC(C)[Si]1(C(C)C)OCc2cc(-c3ccc(-c4ccc(Cl)c(Cl)c4)o3)nc(-c3ccc(Oc4ccccc4)cc3)c21 0.574
O=C1C2C=CC(C(O)c3ccccn3)N(Nc3ccc([N+](=O)[O-])cc3)C2C(=O)N1c1ccccc1 (stereo unspecified) 1.17
O=C1OC[C@@H](c2ccccc2)n2cc(/C=C/c3ccccc3)cc21 -0.353
CC[C@@H](O[Si](C#C[Si](C(C)C)(C(C)C)C(C)C)(C(C)C)C(C)C)c1cn([C@H](C)c2ccccc2)nn1 0.596
O=C1OCCC/C=C\[C@H]2OC34C=CCN(Cc5ccccc5)C(=O)[C@H]3N(CCO)C(=O)[C@@H]4C12 (stereo partly specified) -0.152
COc1ccc(C(=O)Nc2cccc(CN3C(=O)[C@]4(O[C@H](CC(=O)N(CCO)Cc5ccccc5)[C@@H]([Si](C)(C)c5ccc(OC)cc5)[C@@H]4C)c4ccccc43)c2)cc1 0.769
COC(=O)[C@@]1(Cc2ccc(F)cc2)[C@H]2c3cc(C(=O)N4CCCC4)n(CCc4c[nH]c5cc(F)ccc45)c3C[C@H]2CN1C(=O)c1ccccc1 -0.815
